How the values were obtained:
Format in all cases: functional
[1] = system: Plasmodium falciparum; assay: GSK_TCMDC: Inhibition of Plasmodium falciparum 3D7 in whole red blood cells, using parasite LDH activity as an index of growth. Test compounds present at 2uM
[2] = system: Plasmodium falciparum; assay: GSK_TCMDC: Inhibition of Plasmodium falciparum Dd2 in whole red blood cells, using parasite LDH activity as an index of growth. Test compounds present at 2uM
[3] = system: HepG2; assay: GSK_TCMDC: Percent inhibition of human HepG2 cell line. Test compounds present at 10uM.

SMILES | Inhibition [1] [%] | Inhibition [2] [%] | Inhibition [3] [%]
CN(C)CCN1CCN(Cc2cccc(-c3csc(-c4nc5ccccc5[nH]4)c3)c2)CC1.O=C(O)C(F)(F)F | 100 | 97 | 28
c1cc2[nH]c(CCCc3nc4cc(C5=N[C@H]6CCCC[C@H]6N5)ccc4[nH]3)nc2cc1C1=N[C@@H]2CCCC[C@@H]2N1 | 85 | 84 | 10
CCNC(=O)NC1CCN(Cc2c(-c3cccs3)nc3ccccc3c2C(=O)N[C@@H](C)C2CCCCC2)CC1 | 95 | 96 | 0
CC(C)CNCc1cccc(-c2cccc(CNCCCN3CCN(C)CC3)c2)c1.O=C(O)C(F)(F)F | 88 | 7 | 5
Cc1cc(N2CCCC2)nc(Nc2ccc(NC(=O)c3ccco3)cc2)n1 | 100 | 43 | 23
CCOC(=O)C(NC(=O)c1ccc([N+](=O)[O-])o1)C(C)C (centres undefined) | 87 | 8 | 0
CC(Cc1ccc(CN(CC(N)=O)Cc2ccc(CC(C)NCCc3cccc(Cl)c3)cc2)cc1)NCCc1cccc(Cl)c1.O=C(O)C(F)(F)F (centres undefined) | 95 | 68 | 26
CC1(C)CCC(=Cc2ccc(Cl)cc2)CC1(O)Cn1ccnc1 (centres undefined) | 99 | 74 | 0
Cc1cc(NC(=O)NCCN2CCC(NC(=O)c3cccc(Br)c3)C2)c2ccccc2n1.O=C(O)C(F)(F)F (centres undefined) | 100 | 60 | 0
Br.O=C(CNc1ccncc1)c1c[nH]c2ccccc12 | 90 | 62 | 31
Cc1noc(C)c1-c1ccc2c(Nc3ccccc3C(C)(C)C)c(C(=O)NCc3ccc4c(c3)OCO4)cnc2c1.Cl | 96 | 88 | 37
Cc1cc(N)c2cc(NC(=O)c3ccc4ccccc4c3)ccc2n1.Cl | 100 | 99 | 33
Cl.O=S(=O)(c1ccc(OCc2ccc(Cl)cc2)cc1)c1cc2c(c(-c3ccc(F)cc3)c1)CCN(CC1CC1)CC2 | 84 | 14 | 0
Oc1cc(NC[C@H]2CCC[C@@H]2NCc2cc(Br)cc(Br)c2)nc2ccccc12 | 100 | 45 | 21
CC(=O)Nc1ccc(CN2CCC(CNC(=O)c3cc(-c4cccc(C(F)(F)F)c4)cs3)C2)cc1.O=C(O)C(F)(F)F (centres undefined) | 97 | 3 | 24
CC(C)(C)c1ccc2nccc(Nc3cccc(O)c3)c2c1 | 99 | 100 | 8
COc1cc(C(=O)Nc2ccc(-c3nc4ccccc4[nH]3)cc2)cc(OC)c1OC | 99 | 33 | 13
COCCN1CCC(N(CC2(O)CCN(c3ccc(C(F)(F)F)cc3)CC2)C(=O)Cn2c(SCc3cccc(F)c3F)cc(=O)c3ccccc32)CC1 | 94 | 75 | 29
O=C1C(C2CCC(c3ccc(Cl)cc3)CC2)=C2OCC3COC2(O3)c2ccccc21 (centres undefined) | 98 | 97 | 7
CN(C)c1ccc(NC2=NC(N)=NC(C)(C)N2)cc1 | 95 | 5 | 0
CC(C)(C)c1cc(CN2CCN(Cc3ccccc3)CC2)cc(C(C)(C)C)c1O | 97 | 0 | 9
O=C(CSc1nnc(-c2ccccc2Br)[nH]1)c1c[nH]c2ccccc12 | 100 | 95 | 7
O=C(Nc1cccc(F)c1)N1CCC(CN2CCOC(c3ccccc3)(c3ccccc3)C2)CC1 | 96 | 97 | 12
CC1CCN(Cc2c(O)ccc3c(O)c(-c4nc5ccccc5s4)c(=N)oc23)CC1 | 98 | 99 | 2
Cc1cccc2nc(-c3cccc(-c4ccc(NC(=O)NC(C)C)cc4)c3)[nH]c12 | 98 | 44 | 30
Cl.O=C(N[C@@H](Cc1cc(F)cc(F)c1)[C@H](O)CNCc1cccc(C(F)(F)F)c1)c1cc(C2CCCC2)cc(N2CCCC2=O)c1 | 95 | 45 | 37
Cc1cccc(NC(=O)c2ccc(C(=O)NC3CCN(CC4CCCCC4)CC3)cc2)c1.O=C(O)C(F)(F)F | 95 | 18 | 14
Fc1cccc(COc2ccc(Nc3ncnc4sc(C#CCNC5CCC5)cc34)cc2Cl)c1 | 100 | 73 | 15

Reference: ChEMBL document CHEMBL1157539, “Thousands of chemical starting points for antimalarial lead identification” (Nature, 2010)
